Data as given in PubChem BioAssay.

system: glycogen synthase kinase-3 (GSK3A per assay name; protocol says GSK3B); test: GSK3 binders on small-molecule microarrays, primary screen, biochemical, small-molecule microarray, 635 nm fluorescence, GSK3A (AID 1103); conditions: small-molecule microarray binding, fluorescence 635 nm; higher = more signal; also: the record names both GSK3A and GSK3B

| SMILES | composite z-score |
| --- | --- |
| C=CCC(OC(C)=O)[C@@H]1[C@@H](N(Cc2ccc(-c3ccccc3)cc2)C(=O)c2ccc(-c3ccccc3)cc2)c2cc(OCCCO)ccc2N1C(=O)c1ccc2ccccc2c1 (stereo not given in full) | -0.0147 |
| CCOC(=O)C[C@H]1[C@H](OC(=O)c2cc3ccccc3oc2=O)[C@@H](NC(=O)c2ccc3ccccc3n2)c2cc(OCCCO)ccc2N1C(=O)Cc1ccc(OC)cc1 | 1.06 |
| Cc1ccc(S[C@]2(C(=O)NCC(F)(F)F)CC(=O)N(Cc3cc(C(F)(F)F)cc(C(F)(F)F)c3)[C@@H]2c2ccc(CO)cc2)cc1 | -0.864 |
| COC(=O)[C@@]1(Cc2ccc(OC)cc2)[C@H]2c3cc(C(=O)N4CCCC4)n(CCc4c[nH]c5ccc(O)cc45)c3C[C@H]2CN1C(=O)c1ccccc1 | 0.778 |
| NC(=O)[C@@]1(Cc2ccccc2)COC(c2ccc(OCCCO)cc2)=N1 | -0.923 |
| COCCOC(=O)N1C(=O)[C@@]2(c3cc(C#CCCO)ccc31)[C@H](C(=O)Nc1nc3ccccc3s1)[C@H]1C(=O)O[C@H](c3ccccc3)[C@H](c3ccccc3)N1[C@@H]2c1ccc(O)cc1 | 1.34 |
| COc1ccc([Si](C)(C)[C@@H]2[C@@H](CCO)O[C@]3(C(=O)N(Cc4ccccc4)c4ccc(N5CCOC5=O)cc43)[C@H]2C)cc1 | 0.624 |
| C=C(/C(=C/C[C@H](OC(C)=O)c1ccc(CO)o1)c1cnc2ccccc2c1)C(C)C | 1.21 |
| COC(=O)[C@@]1(Cc2ccccc2)[C@H]2c3cc(C(=O)N4CCCC4)n(CCc4ccccn4)c3C[C@H]2CN1C(=O)c1ccccc1 | 1.14 |
| COCC(=C=CC[C@H](O)c1ccc(OCCO)cc1)CCO | 0.42 |
| CCOC(=O)C1=C[C@@H](C(C)(C)C)N(S(=O)(=O)c2ccc(C)cc2)[C@H]1c1cccc2ccccc12 | 0.936 |
| C=CC[C@@]1(C(=O)NCCCOC)N=C(c2ccc(OCCCO)cc2)O[C@@H]1c1ccccc1 | 0.326 |
| [N-]=[N+]=Nc1ccccc1C[C@]1(C(=O)NCCN2CCOCC2)COC(c2ccc(OCCCO)cc2)=N1 | 1.3 |
| Cc1ccc(F)cc1S(=O)(=O)N[C@@H]1CCN(Cc2ccc(Br)cc2)C1 | -0.751 |
| OCCCC1=CC(c2ccc(CN3CCCC3)cc2)N(Cc2cc3c(cc2Br)OCO3)CC1 (stereo not given) | 0.328 |
| COC(=O)C1=CC(CCCO)=CC(c2ccc(CN3CCCC3)cc2)N(Cc2cccc(OC(F)(F)F)c2)C=C1C(=O)OC (stereo not given) | 0.68 |
| CC(CO)N1C(=O)[C@@H]2[C@H]3C(=O)OCC=C[C@H]3OC23C=CCN(Cn2nnc4ccccc42)C(=O)[C@@H]13 (stereo not given in full) | -0.778 |
| CC(C)NC(=O)[C@@]1(c2ccc([N+](=O)[O-])cc2)CC(=O)N(C2CCCCC2)[C@@H]1c1ccc(CO)cc1 | 0.645 |

| SMILES | composite z-score |
| --- | --- |
| O=C1CS(=O)(=O)C(c2cccc([N+](=O)[O-])c2)N1c1ccccc1 (stereo not given) | 0.117 |
| NC(=O)NCC#Cc1ccc2c(c1)[C@]1(C(=O)N2)[C@H](c2ccccc2OCCO)N2[C@H](c3ccccc3)[C@H](c3ccccc3)OC(=O)[C@H]2[C@@H]1C(=O)NC[C@H](O)c1ccccc1 | -0.659 |
| CCCC[C@@H](O)C1=C(COc2ccccc2)C[C@H]2C(=O)N(Cc3ccccc3)C(=O)[C@H]2[C@H]1CO | -0.0802 |
| COC(=O)[C@@]1(Cc2ccc(F)cc2)[C@H]2c3cc(C(=O)N(C)C)n(Cc4ccc(OC(F)(F)F)cc4)c3C[C@H]2CN1C(=O)c1ccccc1 | 0.22 |
| COCCOC(=O)N1C(=O)[C@@]2(c3cc(C#CC4=CCCCC4)ccc31)[C@H](c1ccccc1OCCO)N1[C@H](c3ccccc3)[C@H](c3ccccc3)OC(=O)[C@H]1[C@@H]2C(=O)N1CCN(c2ncccn2)CC1 | 1.28 |
| O=C1OCCC=C[C@H]2OC34C=CCN(c5ccc6ccccc6c5)C(=O)[C@H]3N(CCCO)C(=O)[C@@H]4C12 (stereo not given in full) | -2.21 |
| CCCC=C(CCC)[C@@H](NS(=O)(=O)CC12CCC(CC1=O)C2(C)C)c1ccc(C(=O)OC)cc1 (stereo not given in full) | 0.233 |
| CC(C)[Si](C#C[Si](C(C)C)(C(C)C)C(C)C)(O[C@H](c1ccccc1)c1cn(Cc2ccccc2)nn1)C(C)C | 0.654 |
| C[N+](C)(C)CCCC[C@@H]1NC(=O)[C@@H]2C[C@H](C(=O)NCCCCCCN)[C@H](c3cccc(OCCO)c3)N2C1=O | 1.29 |
| COC(=O)[C@@H]1N=C(c2ccc(OCCCO)cc2)O[C@@H]1C | 0.16 |
| Cc1ccc(N2C(=O)c3ccccc3[C@@H](C(=O)NCCCN(C)C)[C@@H]2c2ccc(CO)cc2)nc1 | -0.298 |
| C#CCN(Cc1ccccc1Br)[C@H](/C=C/c1ccccc1)[C@@H](O)Cc1ccccc1 | -0.705 |
| COCCOC(=O)N1C(=O)[C@@]2(c3cc(C#CC4=CCCCC4)ccc31)[C@H](c1ccccc1OCCO)N1[C@H](c3ccccc3)[C@H](c3ccccc3)OC(=O)[C@H]1[C@@H]2C(=O)NC[C@H](O)c1ccccc1 | 1.3 |
| NCCCCCCNC(=O)[C@@H]1C[C@@H]2C(=O)N[C@@H](CCCCN)C(=O)N2[C@@H]1c1ccc(O)cc1 | 0.456 |
| C=CC[C@]1(C(=O)N2CCOCC2)COC(c2ccc(OCCCO)cc2)=N1 | 0.438 |
| COc1ccc(C(=O)Nc2ccc(CN3C(=O)[C@]4(O[C@H](CC(=O)N5Cc6ccccc6C[C@H]5CO)[C@@H]([Si](C)(C)c5ccc(OC)cc5)[C@@H]4C)c4ccccc43)cc2)cc1 | 0.837 |
| CCCNC(=O)[C@@H]1c2ccccc2C(=O)N(Cc2ccc(OC(F)(F)F)cc2)[C@H]1c1ccc(CO)cc1 | 0.284 |
